Inconclusive results are not listed. Calls of active or inactive are those of the source. Calls follow the shape of the dose curve; as a rule, active = well fitted curve in the direction sought with a large enough effect; inconclusive = small, poorly fitted or top-dose-only effect, or another doubt; inactive = no such curve, though single readings can be large; an effect the other way counts as inactive or inconclusive.
How the values were obtained:
[1] = tested on: NAD(P)H diaphorase (Clostridium kluyveri); assay: Diaphorse counterscreen qHTS: Assay Interference Panel against the NCATS CANVASS Library (AID 1347362)
Method in brief: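 Clostridium kluyveri diaphorase in PBS with 0.01% Tween-20 was preincubated 15 min at room temperature in the dark with compounds (11-point series). Resorufin fluorescence (ex 525/20, em 598/25) was read 5 min after adding resazurin/NADH.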

[2] = target: Luciferin 4-monooxygenase (Photinus pyralis) (UniProt P08659); assay: Firefly luciferase counterscreen qHTS: Assay Interference Panel against the NCATS CANVASS Library (AID 1347363)
Method in brief: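 Purified P. pyralis luciferase was added to compounds (11-point series) preincubated 15 min at room temperature with substrate containing 0.013 mM D-luciferin and 0.013 mM ATP; luminescence was read after 5 min.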

[3] = SDT Cancer Cell Toxicity qHTS against the NCATS CANVASS Library (AID 1347365);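 also: SDT canine glioma cells 500 per well in 1536 well plates; nearly all actives have a fitted effect of over 60% in size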
Method in brief: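 SDT dog glioma cells (500/well) exposed to an 11-point compound series for 72 hr at 37C, 5% CO2. Cytotoxicity read as ATP content by CellTiterGlo luminescence; bortezomib titration as control.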

[4] = qHTS for ATAD5 Agonist screened against the NCATS CANVASS Library (AID 1347367);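 also: luciferase reporter driven by ATAD5 which rises upon DNA damage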
Method in brief: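 HEK293T cells stably carrying an ATAD5-controlled luciferase reporter (2000 cells/well) attached for 5 hr, then received compounds in an 11-point series for 16hr at 37C. Luminescence was read after a 30 min room-temperature reagent step.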

[5] = G06 Cancer Cell Toxicity qHTS against the NCATS CANVASS Library (AID 1347368); also: nearly all actives have a fitted effect of over 60% in size
Method in brief: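 G06 dog glioma cells, 500 per well, exposed 72 hr at 37C, 5% CO2 to compounds in an 11-point series. Cytotoxicity read as ATP content by CellTiterGlo luminescence.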

[6] = MCF7 Cancer Cell Toxicity qHTS against the NCATS CANVASS Library (AID 1347369)
From the text: Natural products and their derivatives continue to be wellsprings of nascent therapeutic potential. However, many laboratories have limited resources for biological evaluation, leaving their previously isolated or synthesized compounds largely or completely untested. To address this issue, the Canvass library of natural products was assembled (https://tripod.nih.gov/canvass), in collaboration with academic and industry researchers, for quantitative high-throughput screening (qHTS) across a diverse set of cell-based and biochemical assays. The pure (>85% purity by liquid chromatography/mass spectrometry [LC/MS]) Canvass library of 346 natural products were submitted by 45 academic laboratories and companies around the world. […] The library was formatted into 1536-well plates and evaluated in 50 qHTS (in an 11-pnt concentration series) bioassays with broad scope of disease-relevant mechanisms. The resulting data set from 50 different assays was then systematically analyzed to identify overall trends and specific natural products with interesting biological activities. […] This assay uses ATP (luminescence) content to measure the cytotoxiciy of compounds on MCF7 human breast cancer cell line. […]
Cancer Cell Toxicity qHTS protocol: MCF7 cell line 1. […] Luminescence signal was acquired via the ViewLux plate reader (PerkinElmer) using a clear emission filter, 2 sec exposure, and 1x binning settings.

[7] = qHTS for ATAD5 Antagonist screened against the NCATS CANVASS Library (AID 1347370);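 also: HEK293T cells carrying an ATAD5 luciferase reporter co-treated with 10 µM 5-fluorouridine; nearly all actives have a fitted effect of over 65% in size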
Method in brief: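 HEK293T cells with stably integrated ATAD5-luciferase reporter, 2000/well, 5 h attachment; compounds plus 10 µM 5-fluorouridine, 16 h at 37 °C. Luciferase luminescence read, with CellTiter-Fluor viability read first.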

[8] = J3T Cancer Cell Toxicity qHTS against the NCATS CANVASS Library (AID 1347371);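 also: J3T is a canine glioma cancer cell line seeded at 500 cells per well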
Method in brief: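 J3T dog glioma cells, 500 per well, treated 72 h at 37C with compounds (11-point qHTS); viability from ATP content by CellTiterGlo luminescence; bortezomib titration as control.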

[9] = target: Nuclear receptor subfamily 1 group I member 3 (Homo sapiens) (UniProt Q14994); assay: qHTS for Constitutive Androstane Receptor (CAR) Antagonist screened against the NCATS CANVASS Library (AID 1347372);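 also: cells stimulated with 50 nM CITCO agonist so inhibition reflects antagonism; luciferase from CYP2B6 promoter reporter driven by hCAR in HepG2 cells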
From the text: Natural products and their derivatives continue to be wellsprings of nascent therapeutic potential. However, many laboratories have limited resources for biological evaluation, leaving their previously isolated or synthesized compounds largely or completely untested. To address this issue, the Canvass library of natural products was assembled (https://tripod.nih.gov/canvass), in collaboration with academic and industry researchers, for quantitative high-throughput screening (qHTS) across a diverse set of cell-based and biochemical assays. […] The library was formatted into 1536-well plates and evaluated in 50 qHTS (in an 11-pnt concentration series) bioassays with broad scope of disease-relevant mechanisms. The resulting data set from 50 different assays was then systematically analyzed to identify overall trends and specific natural products with interesting biological activities. […]
Material: A double-stable (hCAR and CYP2B6-2.2kb) transfected cell line, derived from human hepatoma (HepG2) cells, was utilized for the duration of the quantitative high-throughput screens. […] A first readout of fluorescence signal was acquired via the ViewLux (PerkinElmer) plate reader using a FITC dichroic mirror, excitation 405/10 nm filter, and emission 540/25 nm filter; and using 65 light energy, 1 second exposure, and 2x binning settings. […]

[10] = KB-3-1 Cancer Cell Toxicity qHTS against the NCATS CANVASS Library (AID 1347366); conditions: KB-3-1 viability, CellTiter-Glo luminescence, 72 h; at 46.1 µM (top of the series); also: nearly all actives have a fitted effect of over 75% in size
From the text: Natural products and their derivatives continue to be wellsprings of nascent therapeutic potential. However, many laboratories have limited resources for biological evaluation, leaving their previously isolated or synthesized compounds largely or completely untested. To address this issue, the Canvass library of natural products was assembled (https://tripod.nih.gov/canvass), in collaboration with academic and industry researchers, for quantitative high-throughput screening (qHTS) across a diverse set of cell-based and biochemical assays. The pure (>85% purity by liquid chromatography/mass spectrometry [LC/MS]) Canvass library of 346 natural products were submitted by 45 academic laboratories and companies around the world. We collected pure natural products to circumvent deconvolution and structure elucidation due to time and resource limitations. The library was formatted into 1536-well plates and evaluated in 50 qHTS (in an 11-pnt concentration series) bioassays with broad scope of disease-relevant mechanisms. The resulting data set from 50 different assays was then systematically analyzed to identify overall trends and specific natural products with interesting biological activities. […]
Cancer Cell Toxicity qHTS protocol 1. […] Luminescence signal was acquired via the ViewLux plate reader (PerkinElmer) using a clear emission filter, 1 sec exposure, and 1x binning settings.

Measured: outcome

Chain of Nuclear receptor subfamily 1 group I member 3 (Homo sapiens) (Q14994 whole entry, looked up): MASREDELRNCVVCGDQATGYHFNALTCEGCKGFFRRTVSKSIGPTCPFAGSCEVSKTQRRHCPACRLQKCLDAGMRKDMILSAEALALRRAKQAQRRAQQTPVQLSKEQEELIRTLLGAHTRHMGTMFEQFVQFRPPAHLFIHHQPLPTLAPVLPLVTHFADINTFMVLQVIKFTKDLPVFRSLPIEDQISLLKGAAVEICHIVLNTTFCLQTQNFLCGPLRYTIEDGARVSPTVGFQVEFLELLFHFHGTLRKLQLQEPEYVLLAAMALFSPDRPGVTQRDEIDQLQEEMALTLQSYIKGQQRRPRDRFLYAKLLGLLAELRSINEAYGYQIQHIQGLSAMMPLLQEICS
Chain of Luciferin 4-monooxygenase (Photinus pyralis) (P08659 whole entry, looked up): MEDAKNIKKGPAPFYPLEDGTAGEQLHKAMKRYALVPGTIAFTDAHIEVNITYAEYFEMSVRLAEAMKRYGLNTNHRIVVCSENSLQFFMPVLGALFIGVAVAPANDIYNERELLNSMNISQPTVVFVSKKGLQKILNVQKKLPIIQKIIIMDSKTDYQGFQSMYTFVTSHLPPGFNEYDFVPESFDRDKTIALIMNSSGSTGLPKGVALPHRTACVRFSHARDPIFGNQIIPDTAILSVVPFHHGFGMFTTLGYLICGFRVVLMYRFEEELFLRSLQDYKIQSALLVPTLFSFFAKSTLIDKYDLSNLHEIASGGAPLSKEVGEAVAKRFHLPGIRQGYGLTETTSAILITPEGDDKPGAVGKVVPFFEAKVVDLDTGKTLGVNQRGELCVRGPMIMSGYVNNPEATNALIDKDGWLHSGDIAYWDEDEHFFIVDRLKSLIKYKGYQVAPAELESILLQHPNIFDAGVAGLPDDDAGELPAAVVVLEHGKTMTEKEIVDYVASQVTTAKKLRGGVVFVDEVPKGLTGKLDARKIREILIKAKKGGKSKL

C=C(C)[C@@H]1CC[C@]2(C(=O)O)CC[C@]3(C)[C@H](CC[C@@H]4[C@@]5(C)CC[C@H](O)C(C)(C)[C@@H]5CC[C@]43C)[C@@H]12
not listed: [10]
inactive: all other assays above

O=c1c(O)c(-c2ccc(O)c(O)c2)oc2cc(O)ccc12
not listed: [1] | [3] | [5]
inactive: all other assays above
